Experimental data reported in PubChem BioAssay (EPA / NIEHS).
Records with an inconclusive call do not appear. Calls of active or inactive are those of the source. How the source made its calls, unless noted: active means hit-call score of the fitted dose curve at least 0.9, where 1 is the maximum; inconclusive means response in the unintended direction; inactive means score below 0.9.

How the values were obtained:
[1] = read-out: Thyroid Hormone Responsive (THRSP), THRSP (gene 7069); assay: LTEA_HepaRG_THRSP: Life Technologies and Expression Analysis (LTEA) Assay for Thyroid Hormone Responsive (THRSP) using HepaRG (AID 2283536; active means hit-call score of the fitted dose curve at least 0.9, where 1 is the maximum; inactive means score below 0.9); settings: mRNA level, 48 h; actives raise or lower the signal
Method in brief: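 mRNA induction or loss relative to 0.5% DMSO vehicle was fitted bidirectionally across an eight-point curve whose highest exposure was 100 uM. Human HepaRG liver cells received chemicals in duplicate over 48 h before RNA extraction.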

[2] = read-out: Cellular tumor antigen p53 (Homo sapiens) (UniProt P04637); assay: LTEA_HepaRG_TP53: Life Technologies and Expression Analysis (LTEA) Assay for Tumor Protein P53 (TP53) using HepaRG (AID 2283537; active means hit-call score of the fitted dose curve at least 0.9, where 1 is the maximum; inactive means score below 0.9); settings: mRNA level, 48 h; actives raise or lower the signal
Method in brief: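 Differentiated HepaRG cells in serum-free induction medium exposed 48 h in duplicate to 8 half-log concentrations, top 100 uM, 0.5% DMSO. TP53 mRNA by TaqMan qRT-PCR (Fluidigm), normalized to ACTB, GAPDH, POLR2A; fitted bidirectionally versus DMSO.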

[3] = read-out: UDP glucuronosyltransferase (UGT1A1), UGT1A1 (gene 54658); assay: LTEA_HepaRG_UGT1A1: Life Technologies and Expression Analysis (LTEA) Assay for UDP glucuronosyltransferase (UGT1A1) using HepaRG (AID 2283538; active means hit-call score of the fitted dose curve at least 0.9, where 1 is the maximum; inactive means score below 0.9); settings: mRNA level, 48 h; actives raise or lower the signal
Method in brief: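 HepaRG cells, 0.5% DMSO vehicle, 48 h exposure in serum-free induction medium to 8-point half-log series topping at 100 uM, in duplicate. UGT1A1 mRNA by Fluidigm qRT-PCR, normalized to ACTB/GAPDH/POLR2A; bidirectional fit versus DMSO.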

[4] = read-out: UDP glucuronosyltransferase (UGT1A6), UGT1A6 (gene 54578); assay: LTEA_HepaRG_UGT1A6: Life Technologies and Expression Analysis (LTEA) Assay for UDP glucuronosyltransferase (UGT1A6) using HepaRG (AID 2283539; active means hit-call score of the fitted dose curve at least 0.9, where 1 is the maximum; inactive means score below 0.9); settings: mRNA level, 48 h; actives raise or lower the signal
Method in brief: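 Expression was quantified by TaqMan qRT-PCR on Fluidigm arrays with ACTB/GAPDH/POLR2A normalization and bidirectional fitting against 0.5% DMSO. HepaRG cells (~100,000/well) were treated in duplicate for 48 h at eight half-log concentrations up to 100 uM in serum-free induction medium.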

[5] = read-out: X-box binding protein 1 (XBP1), XBP1 (gene 7494); assay: LTEA_HepaRG_XBP1: Life Technologies and Expression Analysis (LTEA) Assay for X-box binding protein 1 (XBP1) using HepaRG (AID 2283540; active means hit-call score of the fitted dose curve at least 0.9, where 1 is the maximum; inactive means score below 0.9); settings: mRNA level, 48 h; actives raise or lower the signal
Method in brief: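 XBP1 transcript by qRT-PCR (housekeeping-normalized: ACTB, GAPDH, POLR2A) after 48 h chemical treatment of HepaRG cells, 8-point half-log series topping at 100 uM, vehicle 0.5% DMSO. Gain and loss of signal fitted relative to DMSO.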

[6] = LTEA_HepaRG_LDH_cytotoxicity: Cytotoxicity Assessment in the Life Technologies and Expression Analysis (LTEA) Assay (AID 2283563)
Method in brief: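 LDH release into culture medium read after 48 h chemical treatment of HepaRG cells. Duplicate wells, eight-point half-log series topping at 100 uM, 0.5% DMSO vehicle and baseline.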

[7] = TOX21_p53_BLA_p2_viability: Viability Assessment in the Tox21 HCT-116 p53 Agonism Beta-lactamase Assay, Phase 2 (AID 2283591);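 further: compound exposure lasted 16 h at 37 °C; actives lower the ATP signal meaning cytotoxicity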
Method in brief: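 Cytotoxicity readout: CellTiter-Glo ATP luminescence, 30 min at room temperature, after the beta-lactamase read. Cells were HCT116 exposed 16 h at 37C to compounds pin-transferred at 217-fold dilution from DMSO stocks.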

[8] = molecular target: Cellular tumor antigen p53 (Homo sapiens) (UniProt P04637); assay: TOX21_p53_BLA_p2_ratio: Tox21 HCT-116 p53 Agonism Beta-lactamase Assay, Ratio, Phase 2 (AID 2283592)
Cellular tumor antigen p53 (Homo sapiens), sequence (P04637 whole entry, looked up): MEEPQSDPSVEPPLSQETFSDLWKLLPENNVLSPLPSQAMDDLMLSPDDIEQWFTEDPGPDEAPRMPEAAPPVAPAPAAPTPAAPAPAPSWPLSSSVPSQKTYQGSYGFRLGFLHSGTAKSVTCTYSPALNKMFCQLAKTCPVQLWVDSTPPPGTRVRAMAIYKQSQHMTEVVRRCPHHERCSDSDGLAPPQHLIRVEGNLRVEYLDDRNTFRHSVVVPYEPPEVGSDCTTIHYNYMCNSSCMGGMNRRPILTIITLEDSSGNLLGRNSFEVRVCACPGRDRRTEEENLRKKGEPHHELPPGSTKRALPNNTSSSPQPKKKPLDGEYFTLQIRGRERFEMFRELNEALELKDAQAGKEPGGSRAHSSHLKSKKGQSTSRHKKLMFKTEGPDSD
Method in brief: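 Gain-of-signal p53 agonism was scored from the beta-lactamase FRET ratio (460/530 nm, 405 nm excitation) in HCT116 cells treated 16 h at 37C, 5% CO2, with DMSO serving as negative control and baseline.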

[9] = molecular target: Cellular tumor antigen p53 (Homo sapiens) (UniProt P04637); assay: TOX21_p53_BLA_p3_ratio: Tox21 HCT-116 p53 Agonism Beta-lactamase Assay, Ratio, Phase 3 (AID 2283596)
Method in brief: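 HCT116 p53-bla cells (4000/well) given compound in DMSO (217-fold dilution) after 5 h, incubated 16 h at 37C. CCF4-AM substrate 2 h at room temperature; 460/530 nm emission ratio, gain fitted against DMSO.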

[10] = molecular target: Cellular tumor antigen p53 (Homo sapiens) (UniProt P04637); assay: TOX21_p53_BLA_p4_ratio: Tox21 HCT-116 p53 Agonism Beta-lactamase Assay, Ratio, Phase 4 (AID 2283601)
Method in brief: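 Signal is the blue/green (460nm/530nm) ratio of cleaved versus uncleaved CCF4-AM substrate, read after 2 h substrate loading. Cells were HCT116 carrying the p53-responsive beta-lactamase reporter, dosed 16 h at 37C, 5% CO2; CellTiter-Glo measured in parallel.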

[11] = Tanguay_ZF_120hpf_MORT_legacy: (Legacy) Oregon State University Tanguay Lab 120 Hour Post-fertilization zebrafish Assay for Mortality (AID 2283633)
Method in brief: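 Static waterborne exposure from 6 to 120 hpf at 28C of single dechorionated wild-type (5D) embryos per well, 0.64% DMSO final. Death recorded present/absent by brightfield at 24 and 120 hpf.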

[12] = Tanguay_ZF_120hpf_YSE_legacy: (Legacy) Oregon State University Tanguay Lab 120 Hour Post-fertilization zebrafish Assay for Yolk Sac Edema (AID 2283634)
Method in brief: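 Presence or absence of yolk sac edema was recorded at 120 hpf in surviving larvae. These were wild-type Tropical 5D embryos, chorion removed at 4 hpf, held in static exposure at 28C from 6 hpf with 0.64% DMSO vehicle.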

[13] = Tanguay_ZF_120hpf_AXIS_legacy: (Legacy) Oregon State University Tanguay Lab 120 Hour Post-fertilization zebrafish Assay for Body Axis Malformation (AID 2283635)
Method in brief: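 Binary scoring of axis defects at 120 hpf under brightfield, fitted positive versus DMSO. Tropical 5D embryos, chorion removed by pronase at 4 hpf, were singly exposed in sealed, dark plates at 28C from 6 hpf; DMSO 0.64% final.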

[14] = Tanguay_ZF_120hpf_SNOU_legacy: (Legacy) Oregon State University Tanguay Lab 120 Hour Post-fertilization zebrafish Assay for Snout Malformation (AID 2283637)
Method in brief: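 Snout malformation read as a yes/no call on brightfield images of 120 hpf larvae (Tropical 5D strain). Static exposure began at 6 hpf on dechorionated embryos in 0.64% DMSO, with gain of signal analysed versus DMSO controls.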

[15] = TOX21_p53_BLA_p5_viability: Viability Assessment in the Tox21 HCT-116 p53 Agonism Beta-lactamase Assay, Phase 5 (AID 2283600)
Method in brief: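 After the 460/530 nm beta-lactamase measurement, the wells received an ATP-detection luciferase reagent; signal was read 30 min later at RT. Compound treatment lasted 16 h on cells pre-incubated 5 h post-seeding.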

[16] = Tanguay_ZF_120hpf_EYE_legacy: (Legacy) Oregon State University Tanguay Lab 120 Hour Post-fertilization zebrafish Assay for Eye Malformation (AID 2283636)
Method in brief: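 Read-out is binary presence or absence of eye malformation, scored by brightfield microscopy at 120 hpf. Single larvae were exposed from 6 hpf in embryo medium containing 0.64% DMSO, with DMSO as baseline.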

[17] = TOX21_p53_BLA_p4_viability: Viability Assessment in the Tox21 HCT-116 p53 Agonism Beta-lactamase Assay, Phase 4 (AID 2283597);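 further: hits lower the luminescence signal meaning cytotoxicity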
Method in brief: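 Following a 16 h exposure at 37C, the treated HCT116 wells were first read for the FRET ratio. They were then lysed with CellTiter-Glo, and ATP luminescence was recorded after 30 min at room temperature.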

[18] = molecular target: Cellular tumor antigen p53 (Homo sapiens) (UniProt P04637); assay: TOX21_p53_BLA_p5_ratio: Tox21 HCT-116 p53 Agonism Beta-lactamase Assay, Ratio, Phase 5 (AID 2283599)
Method in brief: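 Beta-lactamase reporter ratio (blue 460 nm over green 530 nm, 405 nm excitation) after 2 h CCF4-AM loading, in HCT-116 cells exposed 16 h at 37 C to compounds pinned at 217-fold dilution. Increases relative to DMSO baseline scored.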

Measured: AC50

[As]#[In]
not listed: [15] | [16] | [17] | [18]
inactive: all other assays above

COC(=O)c1ccccc1N
not listed: [17] | [18]
inactive: all other assays above

CN(C)C(=O)Nc1ccc(Cl)cc1
active: [3] 30.8 µM
inactive: all other assays above

Brc1ccc(Oc2ccccc2)cc1
not listed: [14] | [17]
inactive: all other assays above

[O-][Cl+]O
not listed: [9] | [10] | [17]
inactive: all other assays above

CS(=O)(=O)NC(=O)c1cc(Oc2ccc(C(F)(F)F)cc2Cl)ccc1[N+](=O)[O-]
active: [3] 3.32 µM
not listed: [17] | [18]
inactive: all other assays above

COP(=S)(OC)SCN1C(=O)c2ccccc2C1=O
inactive: all assays above
